Test results: the supplement of paper PMC13380429

Tested on: Vero E6 infected with SARS-CoV-2
Test: inhibition of SARS-CoV-2 cytopathic effect; higher = more antiviral protection, active = above 15
Settings: 48 h

Measured: inhibition of SARS-CoV-2 cytopathic effect

CC[C@H](C)[C@H](N)C(=O)O [isoleucine]
inactive: 1 nM -1.51% | 8.33 nM -4.12% | 100 nM -0.12% | 833.33 nM 0.05% | 10000 nM 1.97%

CC(=O)O[C@]1(C(C)=O)CC[C@H]2[C@@H]3CCC4=CC(=O)CCC4=C3[C@@H](c3ccc(N(C)C)cc3)C[C@@]21C [Ulipristal acetate]
inactive: 1 nM 4.79% | 8.33 nM 2.62% | 100 nM 1.8% | 833.33 nM 7.36% | 10000 nM 12.9%

Cc1ccccc1/N=N/c1ccc(NC(=O)c2ccnn2C)c(C)c1
inactive: 1 nM -1.46% | 8.33 nM 0.89% | 100 nM 1.16% | 833.33 nM 2.03% | 10000 nM 0.48%

CC1(C)O[C@@H]2C[C@H]3[C@@H]4C[C@H](F)C5=CC(=O)C=C[C@]5(C)[C@H]4[C@@H](O)C[C@]3(C)[C@]2(C(=O)CO)O1 [flunisolide]
inactive: 1 nM -0.25% | 8.33 nM 0.14% | 100 nM -1.38% | 833.33 nM -0.29% | 10000 nM -0.97%

Cn1cc(-c2ccc3nnc(Sc4ccc5ncccc5c4)n3n2)cn1
inactive: 1 nM 0.46% | 8.33 nM -0.33% | 100 nM -1.37% | 833.33 nM -0.25% | 10000 nM 3.33%

COC(=O)N[C@H](C(=O)N1CCC[C@H]1C(=O)Nc1ccc([C@@H]2CC[C@@H](c3ccc(NC(=O)[C@@H]4CCCN4C(=O)[C@@H](NC(=O)OC)C(C)C)cc3)N2c2ccc(C(C)(C)C)cc2)cc1)C(C)C [ombitasvir]
inactive: 1 nM -0.82% | 8.33 nM -0.6% | 100 nM -0.7% | 833.33 nM -1.11% | 10000 nM -1.21%

COc1cc(Br)c(Nc2nc(-c3c(C)nc4ncccn34)cs2)c(Br)c1
inactive: 1 nM -0.04% | 8.33 nM 0.45% | 100 nM 1.74% | 833.33 nM -3.16% | 10000 nM 10.6%

c1nc(CC2CCNCC2)c[nH]1 [immepip]
inactive: 1 nM -1.43% | 8.33 nM -3.19% | 100 nM -3.25% | 833.33 nM -0.04% | 10000 nM 0.13%

CCS(=O)(=O)CCn1c([N+](=O)[O-])cnc1C [tinidazole]
inactive: 1 nM -3.22% | 8.33 nM -2.91% | 100 nM 1.02% | 833.33 nM 4.13% | 10000 nM -0.87%

O=C(CN1CCN(Cc2ccc3c(c2)OCO3)CC1)N1c2ccccc2Sc2ccccc21 [fenoverine]
inactive: 1 nM 0.16% | 8.33 nM -2.81% | 100 nM 4.98% | 833.33 nM -0.47% | 10000 nM -3.71%
